The source of these data is PubChem BioAssay AID493179 (National Center for Advancing Translational Sciences (NCATS), 2011).

Results filed as inconclusive are left out. A number with no mark means an inactive call. Active and inactive are the calls of the source. Calls come from the whole dose curve; as a rule, active = well fitted inhibition curve with a large enough effect; inconclusive = small, poorly fitted or top-dose-only effect; inactive = flat fitted curve, though single readings scatter.

The test in a line: Secondary Assay for General miRNAs Modulators and/or Inhibitors/Activators of miR-21: miR-30 Firefly Luciferase Assay for second round cherrypicks. Particulars: HeLa miR-30 FLuc reporter, luminescence, 48 h; series mostly up to 38.3 µM; activity change, negative = inhibition: at the top concentration. The text has this:
MLPCN Grant: 1 R21 NS059478-01 Assay Provider: Qihong Huang, The Wistar Institute NCGC Assay Overview: MicroRNAs (miRNAs) are endogenously encoded small (~20-25 nucleotides), nonprotein-coding RNAs that are involved in post-transcriptional repression of target messenger RNAs (mRNAs) (Le and Hannon, 2004). Estimated to be involved in the regulation of 30% of all protein-coding mRNAs (Filipowicz et al., 2008), miRNAs play a significant role in many biological processes including cellular differentiation and tissue development (Ghildiyal and Zamore, 2009). […] Compounds active in the miR-21 FLuc assay were clustered using Leadscope and active chemical series were prioritized based on chemical properties, potential for medicinal chemistry optimization, and SAR. Within each chemical series, representative compounds were re-acquired to test for activity in a secondary assay based on the quality of their CRC, efficacy, and potency. The secondary assay to determine if compounds active in the miR-21 FLuc assay were potentially specific for miR-21 and were not general modulators of the miRNA pathway was another cell-based FLuc reporter gene assay, this time targeting miR-30. Compounds found active in both the miR-21 FLuc and miR-30 FLuc assays are not considered miR-21 specific compounds, and may be general miRNA modulators.
NCGC Assay Protocol Summary: Reagents: HeLa cells stably expressing firefly luciferase (FLuc) under the control of a CMV promoter (upstream) and a miR-30 binding sequence directly downstream of the gene. These cells also stably express miR-30. Control compounds used were compound C3 (provided by collaborator), N6-phenyladenosine (MP Biomedicals, 0215379625), and DMSO. Assay Summary: 6uL of HeLa miR-30-FLuc cells in assay buffer (DMEM, Invitrogen #21063-029; 10% FBS, HyClone #SH30071.03) were dispensed at 1000cells/well (1.7 x 10^5 cells/mL) into Greiner solid-white TC-treated 1536-well plates using a Multidrop Combi (Thermo Fisher Scientific). Plates were incubated for one hour at 37 degree Celsius, 95% humidity, 5% CO2. These assay plates were then treated with 23nL of compound or DMSO using a Kalypsys pin tool, which allows for delivery of a 24-point titration of each compound to the assay plate, with a final compound concentration ranging from approximately 40uM to 5pM. Assay plates were then incubated for 48 hours. After incubation, plates were allowed to come to RT for one hour prior to delivery of 3uL of 3X luciferase detection reagent. After a 15 minute incubation to allow for cell lysis, luciferase activity was measured using a ViewLux CCD imager (PerkinElmer), with an average exposure time of 2-12 seconds. Keywords: NIH Roadmap, MLPCN, MLSMR, qHTS, miR-21, miR-30, microRNA, firefly luciferase, FLuc.
For `O=C(Nc1sc2c(c1C(=O)NCc1ccco1)CCCC2)c1cc(=O)c2ccccc2o1`, the Potency is 7.11 µM (active). With `CCC(C)NC(=O)CCCn1c(=O)c2cccn2c2ccccc21` (stereo not given), the “activity change, negative = inhibition” value was -2.15%. `CCc1cc(C(=O)Nc2ccccc2)cs1`: the Potency was 2.83 µM (active). Consider `CCOCCCNC(=O)c1cc2c(=O)n3ccccc3nc2s1`, for which the Potency is 11.3 µM (active). In the case of `CC(C)(C)CC(=O)Nc1nnc(-c2cccs2)s1`, the Potency is 5.04 µM (active). As for `CCCOc1ccc(OC(=O)c2ccc(-c3ccc(CCC)cn3)cc2)cc1`, the Potency was 1.59 µM (active).

Regarding `CCCCc1nn2c(=O)cc(COC(=O)c3cccc(NC(=O)c4cccc(C)c4)c3)nc2s1`, the Potency is 4 µM (active). Consider `COc1ccc(Nc2nc(C)c3ccccc3n2)cc1`, for which the Potency was 11.3 µM (active). For `Cc1ccc(-n2ncc3c(Nc4ccc5c(c4)OCCO5)ncnc32)cc1Cl`, the Potency is 10 µM (active). Same read-out and setting: to `Cc1cc(N2CCN(C)CC2)nc2ccc(NC(=O)c3ccccc3F)cc12` belongs 10 µM (active). For `CCc1ccc(C(=O)NCc2cccs2)s1`, the Potency was 20 µM (active). With `CCC(CC)C(=O)Nc1nnc(S(=O)(=O)N2CCCCCC2)s1`, the “activity change, negative = inhibition” value is 10.7%. In the case of `Cc1ccc2nc(-c3ccc(NC(=O)c4ccc(S(C)(=O)=O)cc4)cc3)sc2c1`, the “activity change, negative = inhibition” value is -8.74%. Turning to `CC(c1ccccn1)N(C)C(=O)c1ccc2nc(Cc3cccc(Cl)c3)oc2c1` (stereo not given), the Potency is 6.34 µM (active). As to `CCC(=O)Nc1sc(C(=O)Nc2ccccc2)c(C)c1C(=O)OC`, the Potency was 11.3 µM (active). Turning to `COc1ccc(CNc2nc(-c3ccco3)nn2C(=O)c2ccccc2Cl)cc1`, the Potency is 22.5 µM (active). For the compound `Cc1ccc(NC(=O)c2ccc(-c3ccccc3)s2)cc1`, the Potency was 5.04 µM (active).

Consider `Cc1ccccc1OCc1nc2c3cnn(-c4ccccc4F)c3ncn2n1`, for which the Potency is 20 µM (active).

`COc1ccccc1N1CCN(C(=O)c2nc(-c3ccc(C)cc3)n3c2CCCCC3)CC1`: the “activity change, negative = inhibition” value was 8.55%.

In the case of `Cc1cc(C)c2c(N)c(C(=O)Nc3ccccc3C(F)(F)F)sc2n1`, the Potency is 11.3 µM (active). `CCC(C)C(=O)N1CCCC(c2nc(-c3cccs3)no2)C1` (stereo not given): the Potency was 6.34 µM (active). In the case of `CC(=O)O[C@H]1C[C@@]2(C)[C@@H](C[C@@H](O)[C@H]3[C@@]4(C)CC[C@@H](O)[C@@H](C)C4CC[C@@]32C)/C1=C(\CCC=C(C)C)C(=O)O` (stereo not given in full), the “activity change, negative = inhibition” value is -1.25%. With `COCCNC(=O)c1ccc2c(c1)ncn2-c1ccc(F)c(F)c1`, the Potency is 22.5 µM (active). `CN(c1ccccc1)S(=O)(=O)c1nnc(NC(=O)c2ccco2)s1`: the “activity change, negative = inhibition” value was 0.66%. With `CN(C)c1ccc(CNC(=O)C2COc3ccccc3C2)cc1` (stereo not given), the “activity change, negative = inhibition” value is -18.4%. With `CC(C)(C)C1CCc2nc(NC(=O)Cc3ccc(Cl)cc3)sc2C1` (stereo not given), the “activity change, negative = inhibition” value is -15%.

Consider `Cc1ccc2c(Cl)c(C(=O)Nc3ccc4c(c3)OCO4)sc2c1`, for which the Potency was 1.59 µM (active).

As to `Cc1ccccc1C(=O)Nc1nnc(-c2ccco2)o1`, the Potency was 12.6 µM (active). Take `Cc1ccc(C(=O)Nc2ccc3c(c2)ncn3C)cc1`: the Potency is 2.83 µM (active). In the case of `CCOC(=O)c1cccc(NC(=O)c2cc(CN3CCCC3)on2)c1`, the Potency was 4.49 µM (active). As to `Cc1ccccc1NC(=O)c1cc2c([nH]c1=O)CC(C)(C)CC2=O`, the Potency was 0.634 µM (active). On to `C/C(=N/NC(=O)c1ccccc1)c1ccc(NC(=O)C(F)(F)F)cc1`, for which the “activity change, negative = inhibition” value is -12.5%. Consider `Cc1cccc(NC(=O)Nc2ccc(Br)cc2)n1`, for which the Potency is 4.49 µM (active).

On to `Cc1ccc(-c2cc(C(=O)NCC3CCCO3)no2)cc1` (stereo not given), for which the Potency was 3.56 µM (active).

For the compound `CC(=O)N1CCc2cc(CNC(=O)Cc3ccc(F)cc3)ccc21`, the Potency is 10 µM (active).

Turning to `CC(C)c1cc(C(=O)Nc2cccnc2)no1`, the Potency was 3.56 µM (active).

For the compound `CC(=O)c1ccc(Oc2ncnc3c2oc2ccccc23)cc1`, the Potency was 3.18 µM (active). As to `CCCCN1CCc2c([nH]c3ccccc23)C1=O`, the Potency is 11.3 µM (active). `CCOC(=O)C1CCN(C(=O)c2ccc(-n3ccc4ccccc43)s2)CC1`: the Potency is 11.3 µM (active).

Turning to `O=C(NC1CCCCCC1)C1CCN(C(=O)N2CCOc3ccc(Cl)cc32)CC1`, the “activity change, negative = inhibition” value is -4.96%.
